The source of these data is PubChem BioAssay (Tox21).

Records with an inconclusive call do not appear. A call without a number means that no potency is given here. A number with no mark means an inactive call. The source made the active and inactive calls. The call rests on the fitted dose curve; in most records, active means well fitted cell-killing curve with a large enough effect in the repeat runs; inconclusive means weak or mixed curves, or effect the other way; inactive means flat fitted curve, though single readings scatter.

The nature of the assay: qHTS RealTime-Glo MT Cell Viability Assay in HEK293 cells - 0 hour (AID 1224880). Further: top concentration of the series differs between compounds; nearly all actives have a fitted effect of over 45% in size. The conditions noted are these: RealTime-Glo luminescence; series mostly up to 76.8 µM. The source says:
U.S. Tox21 Program National Center for Advancing Translational Sciences [NCATS] NIH Chemical Genomics Center [NCGC] U.S. Environmental Protection Agency [EPA] National Institutes of Environmental Health Sciences [NIEHS] National Toxicology Program [NTP] U.S. Food and Drug Administration [FDA] Tox21 Assay Overview: Measure of cell viability is critical in the cell-base assay. Analysis of cell viability is necessary for the characterization of cell responses to cytotoxic drugs and environmental stress. A RealTime-Glo MT Cell Viability Assay to monitor cell viability in real time of continues cell culture during 40 hours of compound treatment was used to screen Tox21 10K library compounds in Hek293 cells. The RealTime-Glo MT Cell Viability Assay is a nonlytic, homogeneous, bioluminescent method to measure cell viability in real time using a simple, plate-based method. The assay involves adding NanoLuc luciferase and a cell-permeant prosubstrate to cells in culture. Viable cells reduce the proprietary prosubstrate to generate a substrate for NanoLuc luciferase. This substrate diffuses from cells into the surrounding culture medium, where it is rapidly used by the NanoLuc Enzyme to produce a luminescent signal. The signal correlates with the number of viable cells, making the assay well suited for cytotoxicity studies.
Tox21 Assay Protocol Summary: The mixture of Hek293 cell suspension and reagents were dispensed at 600cells/6 ul/well in 1536-well tissue culture treated black solid bottom plates using a Multidrop dispenser. After the assay plates were incubated at a 37 C/5% CO2 incubator for 5 hours, 23 nL of compounds dissolved in DMSO, positive and negative controls was transferred to the assay plate by a pintool work station. The plates were incubated at 37 C for 40 hours. The luminescence intensity were measured at 0h, 8h, 16h, 24h, 32h and 40h time points using ViewLux plate reader during compound treatment.
In the case of `CCCCCCCCCCCCCC`, the Potency entry is “inactive”. Same read-out and setting: then `CC(C)C(=O)OCc1cccc(OC(=O)[C@@H]2N3C(=O)[C@@H](NC(=O)Cc4ccccc4)[C@H]3SC2(C)C)c1`, with “inactive”; and `N#Cc1ccc(C(=O)O)cc1`, with “inactive”; and `O=C(/N=N/C(=O)OCc1ccccc1)OCc1ccccc1`, with “inactive”. Turning to `CCCCCCCC/C=C\CCCCCCCC(=O)OCCCC`, the activity change, negative = cytotoxicity is -2.24% [at 15.8 µM].

Consider `CCCCCCCCSCC`, for which the Potency result is “inactive”. Consider `CCCC/C=C/C=C\C=O`, for which the Potency result is “inactive”. In the case of `O=C(Nc1ccc(Cl)c(Cl)c1)C1CC1`, the Potency entry is “inactive”. Still for that read-out and setting: then `CC(=O)NCc1c(I)c(NC(C)=O)c(I)c(C(=O)O)c1I`, with “inactive”. `COC(=O)C1CC(=O)C(C(=O)OC)CC1=O` (stereo not given): the activity change, negative = cytotoxicity is 2.08% [at 6.97 µM]. Take `NCCS`: the Potency entry was “inactive”. With `COc1ccc(-c2cc(=O)c3c(O)cc(O[C@@H]4O[C@H](CO[C@@H]5O[C@@H](C)[C@H](O)[C@@H](O)[C@H]5O)[C@@H](O)[C@H](O)[C@H]4O)cc3o2)cc1O`, the Potency result is “inactive”. In the case of `CCCOC(=O)C(C)O` (stereo not given), the Potency result was “inactive”. Still for that read-out and setting: to `C=C(C)C1CCC(C)(O)CC1` (stereo not given) belongs “inactive”. The same measure, in the same setting: to `Nc1ncnc(Nc2ccccc2)n1` belongs “inactive”. The same measure, in the same setting: to `C#CC(C)N(C)C(=O)Nc1ccc(Cl)cc1` (stereo not given) belongs “inactive”; to `O=C1O[C@@H]2[C@@H](O)[C@H](O)O[C@@H]2[C@H]1O`, “inactive”. As to `O=C1c2cccc3c2[C@H](CCC3)CN1[C@@H]1CN2CCC1CC2`, the Potency entry is “inactive”. Still for that read-out and setting: then `Oc1ccccc1-c1nnco1`, with “inactive”; and `CC(C)(C)c1cc(CCC(=O)NN)cc(C(C)(C)C)c1O`, with “inactive”; and `Cc1cccc2nccnc12`, with “inactive”. `CN1CCN(CC(=O)N2c3ccccc3C(=O)Nc3cccnc32)CC1`: the activity change, negative = cytotoxicity was 7.23% [at 6.97 µM]. As to `CC(C)CC(=O)O`, the Potency result is “inactive”. Same read-out and setting: to `CCN(C)C(=O)Oc1cccc([C@H](C)N(C)C)c1` belongs “inactive”; to `C[C@@H](Oc1ccc(CNC(=O)c2cccnc2Oc2ccc3c(c2)OCO3)c(F)c1)C(=O)O`, “inactive”; to `CC(S)C(=O)NCC(=O)O` (stereo not given), “inactive”. Same read-out and setting: to `CC(C)C[C@H](NC(=O)CNC(=O)[C@H](Cc1ccc(O)cc1)NC(=O)[C@H](CO)NC(=O)[C@H](Cc1c[nH]c2ccccc12)NC(=O)[C@H](Cc1cnc[nH]1)NC(=O)[C@@H]1CCC(=O)N1)C(=O)N[C@@H](CCCN=C(N)N)C(=O)N1CCC[C@H]1C(=O)NCC(N)=O` (stereo in doubt) belongs “inactive”. `Cc1nc2n(c(=O)c1CCN1CCC(c3noc4cc(F)ccc34)CC1)CCC[C@H]2O`: the activity change, negative = cytotoxicity was 7.51% [at 15.8 µM]. For the compound `CCN1CCc2nc(N)oc2CC1`, the Potency entry is “inactive”.

As to `CCO[Si](CCCS)(OCC)OCC`, the Potency result is “inactive”. Same read-out and setting: then `O=C(OCC(O)CO)c1ccccc1Nc1ccnc2c(C(F)(F)F)cccc12` (stereo not given), with “inactive”. `CC(CC=O)CCCC(C)(C)O` (stereo not given): the Potency entry is “inactive”. Same read-out and setting: then `O=C(CS(=O)Cc1ccco1)NC/C=C\COc1cc(CN2CCCCC2)ccn1` (stereo not given), with “inactive”; and `O=C(O)c1cc(Br)c(O)c(Br)c1`, with “inactive”. Turning to `CC(C)NCC(O)COc1ccc(COCCOC(C)C)cc1` (stereo not given), the Potency entry is “inactive”.

Turning to `C[Si](C)=O`, the activity change, negative = cytotoxicity was -1.57% [at 6.97 µM]. As to `CC(C)c1ccc2cc(C(C)C)ccc2c1`, the Potency entry is “inactive”.

In the case of `CC(C)(C)NC(N)=O`, the Potency result was “inactive”. Take `Brc1ccc(-c2ccccc2)cc1`: the Potency result was “inactive”. On the same count and under the same terms, then `BrCCCCCBr`, with “inactive”.
